According to PubChem BioAssay AID1578 (Sanford-Burnham Center for Chemical Genomics, 2009):
About 3,000 (1%) of roughly 290,000 compounds were called active. Rule as the data show it: active = inhibition mostly above about 36% (no sharp cut-off); inactive = mostly below about 34%. The full list was thinned out, with actives kept by preference.

assay: inhibition of NOD1-driven NF-kB reporter – cell-based, luminescence, uHTS, primary screen (AID 1578); details: NOD1-driven NF-kB luciferase reporter cells, at 4 µM, active compounds read high;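 also: HEK-293T reporter cells stimulated with the NOD1 agonist gamma-tri-DAP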

Row | Structure (SMILES) | inhibition
1 | CCN(CC)S(=O)(=O)c1cc([N+](=O)[O-])ccc1NNC(=O)Nc1ccc(F)cc1 | 2% (inactive)
2 | COCCNC(=O)Cn1ccc2cc(S(=O)(=O)N3CCCCCC3)ccc21 | -9.2% (inactive)
3 | N/C(=N\O)c1cccc(CS(=O)(=O)c2ccccn2)c1 | -7.5% (inactive)
4 | Nc1nnnn1/N=C/c1ccccc1 | -4% (inactive)
5 | O=C(C[n+]1cc(Br)cc(Br)c1)c1ccc(Cl)cc1 | -7.2% (inactive)
6 | COP(=O)(OC)C(Nc1ccc(Cl)cc1)c1ccccc1 (stereo not drawn) | -7.2% (inactive)
7 | O=C(CCCSc1ccc(Cl)cc1)Nc1ccccc1O | 59.4% (active)
8 | C=CCNC(=O)/C(C#N)=C/c1ccc2c(c1)OCCO2 | -33.6% (inactive)
9 | COC(=O)Nc1ccc(S(=O)(=O)NC2CCS(=O)(=O)C2)cc1 (stereo not drawn) | -9.9% (inactive)
10 | CCc1ccccc1NC(=O)CCC(=O)N1CCSc2ccccc21 | -3% (inactive)
11 | Cc1ccc(Sc2nnc(Cc3ccccc3)c3ccccc23)cc1 | 70% (active)
12 | BrC(=C\c1ccccc1)/C=N/n1cnnc1 | 66.7% (active)
13 | Clc1ccc(-c2cnn3c(-c4ccncc4)ccnc23)cc1 | 52% (active)
14 | CC(=O)c1cccc(NC(=S)Nc2ccn(Cc3cccc4ccccc34)n2)c1 | -5.1% (inactive)
15 | O=C(Cn1c(=O)c2cccn2c2ccccc21)Nc1ccc(F)cc1F | -12.1% (inactive)
16 | CCN(CC)S(=O)(=O)c1cccc(C(=O)N/N=C/c2ccc(N3CCOCC3)cc2)c1 | -29.1% (inactive)
17 | NC(=O)NC(=O)CSc1ccccc1 | -37.5% (inactive)
18 | Cc1ccc(C(C)NC(=S)NCc2ccc(F)cc2)cc1C (stereo not drawn) | -16.4% (inactive)
19 | O=c1c2cnn(-c3ccccc3)c2nc(-c2cccs2)n1-c1cccc(Cl)c1 | -3.1% (inactive)
20 | Cc1ccc(NC(=O)C2C3C=CC4(O3)C2C(=O)N(CCCN2CCOCC2)C4C(=O)NC2CCCCC2)cc1Cl (stereo not drawn) | -35.1% (inactive)
21 | O=C(O)CSc1nnc(CSc2nc3ccccc3s2)n1-c1ccccc1 | -26.6% (inactive)
22 | Cc1nc(N2CCN(c3ccccn3)CC2)c2c(C)c(C(=O)N3CCN(c4cccc(Cl)c4)CC3)sc2n1 | 18% (inactive)
23 | COCCCNC(=S)Nc1cc2oc3ccccc3c2cc1OC | 5.2% (inactive)
24 | Cc1ccc(SCCC(=O)NCCSCc2ccccc2C)cc1 | -35.1% (inactive)
25 | O=c1c(Cc2ccc(F)cc2)c(O)ccn1C1CC1 | 51.7% (active)

Row | Structure (SMILES) | inhibition
26 | CCOc1cccc2c1OC1(C)CC2NC(=O)N1c1cccc(C(=O)N2CCN(c3ccccn3)CC2)c1 (stereo not drawn) | 76.5% (active)
27 | CCCCN1CC(=O)N2Cc3[nH]c4ccccc4c3C[C@H]2C1=O | -2.4% (inactive)
28 | Cc1ccc(C(NC(=O)N2CCOCC2)=C(Cl)Cl)cc1F | 32.1% (inactive)
29 | COc1ccccc1C(=O)Nc1cccnc1 | -35.2% (inactive)
30 | CC(=O)Nc1cc(ON=C(C)C)cc([N+](=O)[O-])c1 | -34.9% (inactive)
31 | NC(=S)NN=C1c2cc(OCCN3CCOCC3)ccc2-c2ccc(OCCN3CCOCC3)cc21 | 42.8% (active)
32 | O=C(CN1C2=NCCN2c2ccccc21)c1ccc(Br)cc1 | 6.8% (inactive)
33 | Cc1cc(C(=O)CC#N)c(C)n1-c1c(C)n(C)n(-c2ccccc2)c1=O | -19.8% (inactive)
34 | COc1ccc(N=Cc2cccc(C)c2O)cc1Cl | -10% (inactive)
35 | CCOC(=O)c1ccc(Cl)c(NC(=O)c2ccc(-c3ccccc3)cc2)c1 | 104% (active)
36 | Nc1nc(COc2ccccc2C=O)nc(Nc2ccccc2)n1 | -7.7% (inactive)
37 | Cn1c(=O)c2nc(Cl)c(-c3ccccc3)nc2n(C)c1=O | -30.8% (inactive)
38 | C=CCN=C(NC#N)SCC(=O)NC(C)(C)C | 1.5% (inactive)
39 | CCCCN(CC)S(=O)(=O)c1ccc2c(c1)n(C)c(=O)c(=O)n2C | -6% (inactive)
40 | CN(CCCNC(=O)Cn1c(=O)c2cccn2c2ccccc21)Cc1ccccc1 | -17.1% (inactive)
41 | CCCCc1c(C)c(C#N)c2nc3ccccc3n2c1NCCN(C)C | -4.5% (inactive)
42 | O=C(N/N=C/c1cccc(OC(=O)c2cccc(Br)c2)c1)c1ccncc1 | -35% (inactive)
43 | CC(=O)N1[C@H](Cc2ccccc2)C=C[C@]1(C)C(=O)NCc1ccccn1 | -2.7% (inactive)
44 | O=C(CSc1nnnn1-c1ccccc1)Nc1ccccc1 | -15.6% (inactive)
45 | CCOC(=O)c1[nH]ncc1CN1CCCC(C(=O)c2cc(Cl)ccc2OC)C1 (stereo not drawn) | 16.4% (inactive)
46 | Cc1cccc(C(=O)Nc2nnc(S(=O)(=O)N3CCC(C)CC3)s2)c1 | 21.6% (inactive)
47 | COc1cc(SC)ccc1C(=O)Nc1ccc(Cl)cn1 | 16.3% (inactive)
48 | CCOC(=O)/C(=N\Nc1ccccc1)P(=O)(c1ccccc1)c1ccccc1 | 43.4% (active)
49 | COc1ccc(OCC(=O)Nc2ccc(NC(=O)c3ccccc3Cl)c(OC)c2)cc1 | -16.9% (inactive)
50 | CCCCN(c1ccccc1)c1ncnc2nc[nH]c12 | 36.9% (inactive)

Row | Structure (SMILES) | inhibition
51 | COc1cccc(N=Nc2ccc3ccccc3c2O)c1 | -81.3% (inactive)
52 | C=C(C)Cc1c(C)c(C#N)c2[nH]c3ccccc3n2c1=O | 19.2% (inactive)
53 | CCOc1ccccc1NC(=O)CSc1ccccc1 | -13.6% (inactive)
54 | COc1ccc(C(=O)N/N=C/C(Br)=C/c2ccccc2)cc1 | 26.8% (inactive)
55 | CC(=O)N/N=C(\C)CCc1ccccc1 | -4.4% (inactive)
56 | Cc1cnc(C)c(N2CCN(Cc3nc(-c4cccc(F)c4F)oc3C)CC2)n1 | -26.1% (inactive)
57 | CC(=O)C1=C(O)C(=O)N(Cc2ccco2)C1c1cccc(F)c1 (stereo not drawn) | -28% (inactive)
58 | CCc1cc2c(=O)[nH]c(-c3ccccn3)nc2s1 | 112% (active)
59 | CCOC(=O)/C(C#N)=C\c1cccnc1 | -19.2% (inactive)
60 | Cc1cnc(NC(=O)c2nn(C)cc2[N+](=O)[O-])s1 | 24.8% (inactive)
61 | Cc1ccc2c(c1)sc1ncc(NC(=O)c3ccc(F)cc3)c(=O)n12 | -34.8% (inactive)
62 | CC(=O)c1ccc(NC(=O)c2cnsn2)cc1 | 44.1% (inactive)
63 | Cc1cccc(-n2cc(-c3ccccc3)c3c(NN4CCOCC4)ncnc32)c1 | -8.1% (inactive)
64 | O=C(c1ccc(Cl)c([N+](=O)[O-])c1)N1CCN(c2ccccn2)CC1 | -1.9% (inactive)
65 | CCN1CCN(Cc2ccc(NC(=O)c3cc(NC(=O)C(=O)c4c[nH]c5ccccc45)cc(OC)c3)cc2C(F)(F)F)CC1 | -3.5% (inactive)
66 | CCOC(=O)/C(C#N)=C\C1=C(N2CCOCC2)CC(C)(C)OC1 | -33.6% (inactive)
67 | O=C1CC(Cc2ccc(Br)cc2)C(=O)N1c1ccccc1 (stereo not drawn) | -19.8% (inactive)
68 | O=C(CN1CCc2ccccc2C1)NCC(=O)Nc1ccc(F)cc1 | -25.2% (inactive)
69 | COc1ccc(/C=N/Nc2ccccn2)cc1OC | 1.4% (inactive)
70 | O=C(c1cncc(Br)c1)N1CCc2ccccc2C1 | 80.2% (active)
71 | COc1nc(OC)nc(N2CCC(C(=O)NCC3CCCCC3)CC2)n1 | -10.9% (inactive)
72 | CC(=O)N/C(N)=N/c1nc2cc(C)ccc2o1 | -10.1% (inactive)
73 | O=C(NNC(=O)C12CC3CC(CC(C3)C1)C2)c1ccccn1 | 102% (active)
74 | Cc1cc(C)c2c(N)c(C(=O)c3ccccc3Cl)sc2n1 | 0.3% (inactive)
75 | C/C(=N\Nc1nc2ccccc2[nH]1)c1cc2ccccc2o1 | -21.6% (inactive)

Row | Structure (SMILES) | inhibition
76 | Cn1c(=O)c(C(=O)CN2CCc3ccccc32)c(N)n(Cc2ccccc2)c1=O | -8.9% (inactive)
77 | O=C(CNC(=S)N(CCCN1CCOCC1)Cc1cccs1)NCc1ccc(Cl)cc1 | -16.7% (inactive)
78 | CCNC(=S)N(CCc1c(C)[nH]c2ccc(Cl)cc12)Cc1cccnc1 | 11.3% (inactive)
79 | CCOC(=O)COn1c(=O)c(-c2ccccc2)[n+]([O-])c2ccccc21 | 0.2% (inactive)
80 | CCC(C)c1ccc(OCC(=O)NNC(=O)C2CCCCC2)cc1 (stereo not drawn) | -4.3% (inactive)
81 | Cc1ccccc1Oc1nc2ccccn2c(=O)c1/C=C(\C#N)C(=O)Nc1c(C)n(C)n(-c2ccccc2)c1=O | -32.9% (inactive)
82 | CN(C)CCCN(Cc1ccccc1)C(=S)NCc1ccccc1 | -3.5% (inactive)
83 | COc1ccc(/C(C)=N/NC(=O)c2ccc(NS(=O)(=O)c3cccs3)cc2)cc1 | -9.8% (inactive)
84 | COc1ccc(C(=O)NNC(=S)NC(=O)c2ccc(Br)o2)cc1OC | 37.6% (active)
85 | COc1cc(Br)c(CN2CCCN(C)CC2)cc1OC | -24.3% (inactive)
86 | Cc1ccc(S(=O)(=O)N2CCN=C2SCc2ccccc2)cc1 | -1.7% (inactive)
87 | N/C(=N\OC(=O)c1ccccc1Cl)c1ccccn1 | 54.7% (active)
88 | CNC(=S)N/N=C/c1cn(Cc2ccc(C)cc2)c2ccccc12 | 70.4% (active)
89 | CN1CCCN(C(=O)c2ccc(Cl)s2)CC1 | -15% (inactive)
90 | CC(C)c1[nH]c(=O)c(C#N)c2c1COC(C)(C)C2 | -18.6% (inactive)
91 | COc1ccc(NC(=O)c2ccccn2)cc1S(=O)(=O)N1CCOCC1 | -33.7% (inactive)
92 | O=C(COC(=O)c1cc(-c2ccc(Cl)s2)nc2ccccc12)NCc1ccco1 | -9.8% (inactive)
93 | CCOC(=O)N1CCN(C(=O)C2CCN(Cc3ccc(O)c(OCC)c3)CC2)CC1 | -15.5% (inactive)
94 | COc1ccccc1-c1cc(C(F)(F)F)nc(S(=O)(=O)CCCC(=O)Nc2cc(C)on2)n1 | 37% (inactive)
95 | CCOc1ccc(N(CC(=O)O)S(=O)(=O)c2ccc(F)cc2)cc1 | 22.2% (inactive)
96 | CN1C2=CC=CC=CC2=[N+](C)C12C=CC(=[N+]([O-])[O-])C=C2[N+](=O)[O-] (stereo not drawn) | -35.5% (inactive)
97 | COc1ccc(-c2nsc3c(N4CCCCC4C)ncnc23)cc1 (stereo not drawn) | 77.6% (active)
98 | C=C(C(=O)c1ccccc1)C(c1ccccc1)C(C)C(=O)c1ccccc1 (stereo not drawn) | 44.3% (inactive)
